Source: PubChem
Sampled rows, rich in hits. Any-hit rate of the full collection: about 1.8%.
PME-1 inh: PME-1 (human) inhibition | AID 2130 | Q9Y570 | recombinant PME-1, FP-Rh probe fluorescence polarization | inhibition, % at 5.9 µM | hit rate 0.53% among 320,000;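 active means inhibition above the campaign mean of all compounds plus 3 SD, cut at about 26% in these data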;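 further: competitive labeling of PME-1 active site by serine hydrolase directed probe; inhibitors block probe labeling so polarization falls and inhibition rises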
LYPLA2 counter: counter-screen for PME1 inhibitors: inhibitors of human LYPLA2 | hit rate 0.38% among 320,000 | recombinant LYPLA2, FP-Rh probe fluorescence polarization | O95372 | inhibition, % at 5.9 µM | AID 2177;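 active means inhibition above the screen-wide mean plus 3 SD, limit set per campaign, cut at about 26% in these data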
Fam108B counter: Fam108B inhibition, counter-screen for RBBP9 inhibitors; AID 1947; recombinant Fam108B, FP-Rh probe fluorescence polarization; hit rate 0.33% among 300,000; inhibition, % at 9.51 µM;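 active means inhibition above the screen mean inhibition plus 3 SD, computed separately per campaign, cut at about 18% in these data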;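 further: inhibitors lower polarization as less probe binds the enzyme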
LYPLA1 inh: LYPLA1 (human) inhibition in PME1 counter-screen | O75608 | recombinant LYPLA1, FP-Rh probe fluorescence polarization | inhibition, % at 5.9 µM | hit rate 0.16% among 320,000 | AID 2174;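 active means inhibition above the mean of all tested compounds plus 3 SD, set per campaign, cut at about 14% in these data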;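 further: inhibitors block serine hydrolase probe labeling of LYPLA1 so polarization falls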
GSTO1 counter: counter-screen for RBBP9 inhibitors: inhibitors of human GSTO1; P78417; inhibition, % at 5.96 µM; recombinant GSTO1, activity-based probe fluorescence polarization; hit rate 1.1% among 300,000;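 active means inhibition above the campaign mean inhibition plus 3 SD, cut at about 35% in these data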
PAD4 inh: blocks human protein arginine deiminase 4; recombinant PAD4, RCA probe fluorescence polarization; hit rate 0.41% among 330,000; inhibition, % at 6.36 µM;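 active means percent inhibition above a cutoff equal to the mean of all tested compounds plus 3 SD, cut at about 15% in these data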
Target sequence (Q9UM07 whole entry, looked up): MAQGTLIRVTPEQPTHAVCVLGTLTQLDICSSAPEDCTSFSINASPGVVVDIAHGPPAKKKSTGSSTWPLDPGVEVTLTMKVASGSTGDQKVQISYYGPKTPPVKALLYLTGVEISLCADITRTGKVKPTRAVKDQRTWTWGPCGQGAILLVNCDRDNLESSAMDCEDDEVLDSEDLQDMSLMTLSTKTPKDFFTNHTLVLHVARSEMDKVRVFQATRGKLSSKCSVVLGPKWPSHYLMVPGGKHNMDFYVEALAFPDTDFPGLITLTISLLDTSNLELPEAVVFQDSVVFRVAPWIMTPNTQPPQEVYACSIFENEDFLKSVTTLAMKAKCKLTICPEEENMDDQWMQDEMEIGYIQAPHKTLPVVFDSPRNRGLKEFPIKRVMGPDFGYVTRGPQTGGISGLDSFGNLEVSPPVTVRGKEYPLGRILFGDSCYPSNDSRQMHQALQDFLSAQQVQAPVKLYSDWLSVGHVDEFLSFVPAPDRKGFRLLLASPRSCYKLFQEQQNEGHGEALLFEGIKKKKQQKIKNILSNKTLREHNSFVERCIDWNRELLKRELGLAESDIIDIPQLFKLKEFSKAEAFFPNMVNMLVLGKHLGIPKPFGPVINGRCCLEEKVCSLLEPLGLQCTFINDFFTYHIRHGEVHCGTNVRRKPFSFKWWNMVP
Fam108b confirm: confirmation of mouse Fam108b serine hydrolase inhibitors | shares compounds with Fam108B counter | recombinant Fam108b, FP-Rh probe fluorescence polarization | inhibition, % at 9.51 µM | hit rate 44% among 930 | AID 1978;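 active means inhibition above a limit from the primary screen, the mean over all compounds plus 3 SD, cut at about 19% in these data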;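 further: inhibitors free the probe so polarization falls as inhibition rises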
Fam108b ABPP HTS: inhibits mouse Fam108b in gel-based ABPP | shares compounds with Fam108B counter | recombinant Fam108b, fluorophosphonate probe | inhibition, % at 20 µM | hit rate 44% among 260; in the data active means inhibition above about 40%
Large screens that a line does not name were inactive (follow-up assays come after a bar, where shown).

CC(=O)c1cccc(NS(=O)(=O)c2ccc(-c3cnc(C4CC4)o3)cc2)c1	none
COc1ccc(/C=N/Nc2cc(C)nc3ccc(Br)cc23)cc1	PME-1 inh 35.5, Fam108B counter 20.0 | Fam108b confirm inactive
CCOc1ccccc1C(=O)Nc1ccccc1-c1ccccc1	none
O=C1NC(=S)/C(=C\c2ccc(-c3ccccc3Cl)o2)S1	PME-1 inh 37, Fam108B counter 29, GSTO1 counter 35 | Fam108b confirm 45 | Fam108b ABPP HTS 65
Cc1ccccc1OCC(=O)NC(=S)Nc1ccc(Br)c(C)n1	none
O=[N+]([O-])c1cccc(-c2csc(N/N=C/c3cccc(O)c3)n2)c1	Fam108B counter 32.2 | Fam108b confirm 30.7
COc1cccc(C=NNC(=O)c2[nH]c(C)c(C(=O)NN=Cc3cccc(OC)c3O)c2C)c1O	none (no result: PME-1 inh, LYPLA2 counter, Fam108B counter, LYPLA1 inh, GSTO1 counter, PAD4 inh) | Fam108b ABPP HTS 95
COc1ccc(-c2csc3nc(-c4ccccc4F)oc(=O)c23)cc1	Fam108B counter 50.2 | Fam108b confirm 36.5 | Fam108b ABPP HTS 60.0
COc1ccc(S(=O)(=O)/N=C2/NC(=O)/C(=C\c3cc(OC)c(OC)cc3[N+](=O)[O-])S2)cc1	none
CCCc1cc(C(=O)Nc2cccc(C(C)=O)c2)no1	GSTO1 counter 35.6
O=C(N/N=C/c1ccc(O)c(O)c1)c1ccc(CSc2cccc3cccnc23)cc1	PME-1 inh 53.7, Fam108B counter 43.5 | Fam108b confirm 25.9
O=C(CN1CCCc2ccccc21)N/N=C/c1c(O)ccc2ccccc12	PME-1 inh 31.1, Fam108B counter 42.6 | Fam108b confirm inactive
Cc1[nH]c2ccccc2c1/C=N/Nc1nc(Nc2ccccc2)nc(N2CCOCC2)n1	PME-1 inh 39
COc1ccc(N(CC(O)CN2CCOCC2)S(=O)(=O)c2ccc(C)cc2)cc1 (stereo unspecified)	none
CC1=NN(c2ccccc2)C(=O)/C1=C/c1c(O)n(-c2ccc(F)cc2)[nH]c1=O	PME-1 inh 50.9, Fam108B counter 46.5 | Fam108b confirm 50.8 | Fam108b ABPP HTS inactive
Cc1nc2scc(-c3ccc(Cl)cc3)c2c(=O)o1	Fam108B counter 46.0 | Fam108b confirm 78.7 | Fam108b ABPP HTS 80.0
O=C(Nc1ccc(Nc2ccccc2)cc1)Nc1ccccc1Cl	PME-1 inh 31.4, Fam108B counter 22.2 | Fam108b confirm inactive
Cc1onc(-c2c(F)cccc2Cl)c1C(=O)N(C)C1CCCCC1	none
CC(C)(C)c1oc(C(=O)O)cc1CN1CCOCC1	none
Cc1ccc(C(=O)NCC(=O)OCC(=O)Nc2cc(S(=O)(=O)N3CCOCC3)ccc2C)cc1	none
COc1cccc(N2CCN(S(=O)(=O)c3ccc4nc(-c5ccccc5)[nH]c4c3)CC2)c1	Fam108B counter 20.9 | Fam108b confirm inactive
CCOc1cc(/C=C2\N=C(SC)SC2=O)cc([N+](=O)[O-])c1OC(C)=O	Fam108B counter 22 | Fam108b confirm inactive
Cc1cccc(NC(=O)Nc2c(C)n(C)n(-c3ccccc3)c2=O)c1C	none
COc1ccc(/C=N/NC(=O)c2nn(-c3ccccc3)c(=O)c3c(N)scc23)cc1	GSTO1 counter 53
COc1cc(OC)cc(C(=O)NNC(=O)CN2C(=O)NC3(CCCC3)C2=O)c1	none (no result: Fam108B counter, GSTO1 counter)
COc1cc(C(C)=O)ccc1Oc1cc(NN2CCCCC2)c([N+](=O)[O-])cc1[N+](=O)[O-]	none
COC1=C(Nc2ccc(O)cc2)C(=O)c2ccccc2C1=O	none
COc1cc(/C=N/Nc2nc3c(c(=O)n(C)c(=O)n3C)n2Cc2ccccc2)ccc1OC(=O)c1ccco1	PME-1 inh 39, Fam108B counter 19 | Fam108b confirm inactive
CCN(CC)c1ccc(C=Nc2ccc(C)cc2C)c(O)c1	none
Cc1ccc(NC(=O)CSc2nnc(-c3ccco3)c(-c3ccco3)n2)cc1	GSTO1 counter 37
COc1ccc(NC(=O)CN(C)CC(=O)Nc2cccc(S(=O)(=O)N(C)c3ccccc3)c2)cc1	none
O=C(CN1C(=O)NC2(CCCC2)C1=O)NCCc1ccc(Cl)cc1Cl	none (no result: Fam108B counter, GSTO1 counter)
CCCCCCC(=O)N1CCC(c2nc3c(nnn3Cc3ccccc3Cl)c(=O)[nH]2)CC1	PME-1 inh 26.8, LYPLA2 counter 38.5
Cc1ccc(OCCn2cc(/C=N/NC(=O)c3ccncc3)c3ccccc32)cc1	PME-1 inh 68.8, LYPLA2 counter 38.3, Fam108B counter 33.8 | Fam108b confirm inactive
Cc1ccccc1C(=O)N/N=C/c1ccc([N+](=O)[O-])s1	none
Cc1cc(C(=O)OCC(=O)N2CCC(c3ccccc3)=N2)ccc1[N+](=O)[O-]	none
CC(=NNC(=O)c1cccc(Cl)c1)C1C(=O)c2ccccc2C1=O	none (no result: PME-1 inh, LYPLA2 counter, Fam108B counter, LYPLA1 inh, GSTO1 counter, PAD4 inh) | Fam108b ABPP HTS inactive
NC1=NC(=O)/C(=C/c2ccc(Br)cc2)S1	none
C[C@H]1CN([C@@H](C)CO)C(=O)c2cccc(NC(=O)C3CC3)c2O[C@H]1CN(C)S(=O)(=O)c1ccccc1	none (no result: PME-1 inh, LYPLA2 counter, Fam108B counter, LYPLA1 inh, GSTO1 counter)
CC1CN(c2nc3ccccc3nc2SCC(=O)Nc2cccc(C(F)(F)F)c2)CC(C)O1 (stereo unspecified)	none
Nc1ccc(O)c([N+](=O)[O-])c1	none (no result: Fam108B counter, GSTO1 counter)
CCCCn1c(/C=N/Nc2nc3ccccc3[nH]2)nc2ccccc21	PME-1 inh 52.2
O=C(c1cc(O)c(O)c([N+](=O)[O-])c1)c1ccccc1F	Fam108B counter 49 | Fam108b confirm 91 | Fam108b ABPP HTS inactive
CC(C)(C)c1nc2scc(-c3ccc(Br)cc3)c2c(=O)o1	Fam108B counter 26.5 | Fam108b confirm 29.3
O=C(O)CN1C(=O)/C(=C\c2ccccc2OCc2ccc(F)cc2)SC1=S	none
COc1ccc(OC)c(/C=C2\SC(=S)N(C(C(=O)O)c3ccccc3)C2=O)c1 (stereo unspecified)	none
O=C(CN(c1ccccc1)S(=O)(=O)c1ccccc1[N+](=O)[O-])NN=C1CCCCCCC1	none
CCN(CC)c1ccc(/C=C(/C#N)c2nc3ccccc3[nH]2)c(OC(C)C)c1	Fam108B counter 20 | Fam108b confirm inactive
On1onc2c3cc(-c4ccccc4)nc3ccc21	PME-1 inh 45.1, Fam108B counter 26.5 | Fam108b confirm 21.1
Cc1ccc(C(=O)N2CCC(C(=O)NC3CCCCCC3)CC2)cc1	none
CCN(CC)c1ccc(/C=N/Nc2nc3ccccc3[nH]2)c(O)c1	Fam108B counter 21.2 | Fam108b confirm 19.4
CN(CC1CCOCC1)C(=O)CC1C(=O)NCCN1C/C=C/c1ccccc1 (stereo unspecified)	none
COc1ccc(NC(=O)NC(C)(C(F)(F)F)C(F)(F)F)cc1	none
